Assay [1] can be described thus: Cellular Toxicity (caspase-3) H-4-II-E (AID 663).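 Further: cells exposed to compound for 16 hr before readout.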 The following applies: H-4-II-E rat hepatoma, scaled: DMSO 0%, 100 µM tamoxifen 100%; at 92.2 µM (top of the series). Summed up: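 Luminescence from caspase-cleaved aminoluciferin substrate, read 20 min after reagent addition, reports caspase 3/7 activation in rat H-4-II-E cells after 16 hr compound exposure. Normalized to DMSO (basal) and 100 uM tamoxifen (100%); AC50 from Hill fits.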

The nature of assay [2]: Cellular Toxicity (caspase-3) Hek293 (AID 664).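 Further: cells exposed to compound for 16 h at 37 °C before readout.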 The note with it: HEK293 caspase-3 activation, DMSO = 0%, 100 µM tamoxifen = 100%; at 92.2 µM (top of the series). An outline of the steps:
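Cells plated, 5 hr at 37 °C; compounds added; 16 hr at 37 °C; Caspase-Glo 3/7 reagent, 20 min RT; luminescence read. Activation expressed relative to DMSO and 100 uM tamoxifen, AC50 by Hill model.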

Assay [3] can be described thus: Cellular Toxicity (caspase-3) N2a (AID 665).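 Further: compound exposure lasted 16 h at 37 °C before readout.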 Further: potency means the concentration at half of the fitted maximal effect. The note with it: Potency: caspase-3 activation. An outline of the steps: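 N2a cells, 1500/well, 5 h settle at 37 °C; cpd 16 h, 37 °C; Caspase-Glo 3/7, 1 h RT; luminescence. Norm: DMSO = 0, 10 uM staurosporine = 100%. AC50, Hill fit.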
Assay [4] is described as follows: Cellular Toxicity (caspase-3) NIH 3T3 (AID 666). Further: potency means the concentration at half of the fitted maximal effect. An outline of the steps: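 Luminescence from aminoluciferin released by caspase-3/7 cleavage of a peptide substrate served as read-out. Mouse fibroblast NIH 3T3 cells were exposed to compounds over a concentration range for 16 hours, and AC50 values came from standard Hill modelling.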
A short description of assay [5]: Cellular Toxicity (caspase-3) Renal Proximal Tubule (AID 667).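 Further: cells exposed to compound for 16 hours at 37 °C before detection.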 Further: potency means the concentration at half of the fitted maximal effect.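 On caspase-3 activation: 0% = DMSO basal and 100% = 10 µM staurosporine.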 The following applies: Potency: caspase-3 activation. Summed up:
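Caspase-Glo 3/7 read-out, rat primary kidney proximal tubule cells. Compound exposure 16 h, 37 °C; detection after 1 h at RT. Activity scaled to DMSO and 10 uM staurosporine.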

A short description of assay [6]: Cell Viability - LYMP2-001 (AID 921).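 Further: cells exposed to compound for 24 h at 37 °C; nearly all actives have a fitted effect of over 70% in size.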 Further: potency means the concentration at half of the fitted maximal effect. An outline of the steps: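 A lymphoblastoid cell line of human origin was treated with library compounds across a concentration series for 24 hours, and viable cell number was estimated from ATP-driven luciferase light output. Hill modeling gave AC50.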
The target in assay [7] is Guanine nucleotide-binding protein G(i) subunit alpha-1 (Homo sapiens) (UniProt P63096). Description: qHTS Assay for Inhibitors of RGS12 GoLoco Motif Activity (Green Fluorophore) (AID 879).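 Further: 0% = labeled peptide with Gαi1 and full inhibition = labeled peptide alone without protein; negative values mean loss of peptide binding seen as reduced polarization.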 Summed up: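 Fluorescence polarization assay: 50 nM Gαi1 with 10 nM FITC-labeled RGS12 GoLoco peptide in 10 mM Tris pH 7.5, 150 mM NaCl, 0.1 mM GDP, 0.05% NP40, 10 min at room temperature with compound.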
Chain of Guanine nucleotide-binding protein G(i) subunit alpha-1 (Homo sapiens) (P63096 whole entry, looked up): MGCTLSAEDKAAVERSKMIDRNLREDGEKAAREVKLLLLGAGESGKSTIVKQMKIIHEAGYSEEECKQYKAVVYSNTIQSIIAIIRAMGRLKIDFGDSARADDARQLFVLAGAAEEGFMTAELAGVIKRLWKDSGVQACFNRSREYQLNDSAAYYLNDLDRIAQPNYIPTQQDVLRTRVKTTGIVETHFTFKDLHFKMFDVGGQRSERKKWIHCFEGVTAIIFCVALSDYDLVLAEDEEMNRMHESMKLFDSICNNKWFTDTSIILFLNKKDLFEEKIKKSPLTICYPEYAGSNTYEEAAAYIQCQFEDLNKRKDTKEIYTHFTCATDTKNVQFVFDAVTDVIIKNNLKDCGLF
(Quantitative high-throughput screening tests each substance at several concentrations.)

For assay [8], the target named is Cytochrome P450 3A4 (Homo sapiens) (UniProt P08684). Description: qHTS Assay for Activators of Cytochrome P450 3A4 (AID 885). Further: nearly all actives have a fitted effect of over 65% in size. Summed up:
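Human CYP3A4 (20 nM) with Luciferin-PPXE at 25 uM (its KM) in 200 mM KPO4; 10 min compound preincubation, then NADPH regeneration and 60 min reaction at RT. Luciferin read by luminescence; normalized to 57 uM ketoconazole full inhibition.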

Assay [9] has as its target Cytochrome P450 2D6 (Homo sapiens) (UniProt P10635). Description: qHTS Assay for Inhibitors and Substrates of Cytochrome P450 2D6 (AID 891). Further: nearly all actives have a fitted effect of over 60% in size. Further: potency means the concentration at half of the fitted maximal effect. Summed up:
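Human CYP2D6 (5 nM) with 30 uM Luciferin-ME EGE (at Km) in 100 mM KPO4, compound preincubated 10 min, then NADPH regeneration system for 60 min at room temperature. Luciferin read by luminescence; normalized to 1.43 uM quinidine.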

Assay [10] deals with Cytochrome P450 2C19 (Homo sapiens) (UniProt P33261). Description: qHTS Assay for Inhibitors and Substrates of Cytochrome P450 2C19 (AID 899). Further: nearly all actives have a fitted effect of over 60% in size. Further: potency means the concentration at half of the fitted maximal effect. Summed up:
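Human CYP2C19 (5nM) with Luciferin-H EGE at 10uM (its KM) in 50mM KPO4 was preincubated with compound for 10 min at 37C. NADPH regeneration started a 60 min 37C reaction. Luciferin was read by luminescence, normalized to 57uM ketoconazole.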

Assay [11] in a line: qHTS Assay for Identification of Small Molecule Agonists for Thrombopoietin (TPO) Signaling Pathway (AID 917). Further: on the % scale 0 is the no-effect control and ±100 the full control effect. Summed up: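 IL-3-dependent murine pro-B Ba/F3 cells, stably transfected with human TPO receptor and GpIIb-promoter luciferase, are incubated 24 hrs at 37 C with test compound and 26 pM TPO; luciferase signal is read after 10 min at room temperature.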
Assay [12] deals with Muscarinic acetylcholine receptor M1 (Rattus norvegicus) (UniProt P08482). Description: qHTS Assay for Antagonists of Acetylcholine Muscarinic M1 Receptor: Kinetic Measurement of Intracellular Calcium Response (AID 943). Further: nearly all actives have a fitted effect of over 75% in size. Further: potency means the concentration at half of the fitted maximal effect. An outline of the steps: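 Rat M1-CHO cells, 2000/well, overnight → Fluo-4 no-wash dye with probenecid, 1 h 37C → compound 10 min, room temp → basal read 6 s → carbachol EC80 (100 nM) → 4 min kinetic read; peak/basal.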
Chain of Muscarinic acetylcholine receptor M1 (Rattus norvegicus) (P08482 whole entry, looked up): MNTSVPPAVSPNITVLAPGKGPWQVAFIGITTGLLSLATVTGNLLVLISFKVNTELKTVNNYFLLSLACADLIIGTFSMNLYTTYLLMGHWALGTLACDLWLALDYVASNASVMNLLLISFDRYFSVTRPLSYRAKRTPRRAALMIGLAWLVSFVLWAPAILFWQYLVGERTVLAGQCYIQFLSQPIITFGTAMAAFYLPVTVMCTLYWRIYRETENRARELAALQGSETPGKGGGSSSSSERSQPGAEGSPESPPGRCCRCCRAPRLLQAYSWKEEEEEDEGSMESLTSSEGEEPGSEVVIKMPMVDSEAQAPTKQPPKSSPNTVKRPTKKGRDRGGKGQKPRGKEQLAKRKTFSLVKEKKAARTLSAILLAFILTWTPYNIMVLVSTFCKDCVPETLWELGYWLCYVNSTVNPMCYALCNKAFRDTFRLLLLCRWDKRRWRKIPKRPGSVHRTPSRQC

The target is the same in assay [13]. Description: qHTS Assay for Antagonists of Acetylcholine Muscarinic M1 Receptor: Measurement of IP-One Response (AID 944). Further: nearly all actives have a fitted effect of over 75% in size. Further: potency means the concentration at half of the fitted maximal effect. Summed up:
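M1-CHO (rat), 2000 cells/well, overnight recovery; cpd 10 min; carbachol EC80 (200 nM), 30 min, HEPES buffer + 50 mM LiCl pH 7.4; IP-One HTRF, Ex 337, Em 620/665 nm.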

The nature of assay [14]: Confirmation and Secondary Assay for Modulators of Hemoglobin Beta Chain Splicing at IVS2 654 locus (AID 910).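 Further: per-well total GFP intensity by laser scanning cytometry after 2-day treatment; % of control where 0% means no effect.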 An outline of the steps:
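HeLa cells stably carrying EGFP interrupted by mutant beta-globin IVS2-654 intron (CMV-driven) were treated with compound for 2 days at 37C; corrected splicing was scored as total peak GFP intensity per well (488 nm excitation, 500-520 nm emission).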

A short description of assay [15]: Confirmation and Secondary Assay for Modulators of Hemoglobin Beta Chain Splicing at IVS2 705 locus (AID 930).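 Further: HeLa cells stably expressing the EGFP-705 splicing reporter; GFP fluorescence per well restored by corrected splicing of the IVS2-705 intron in EGFP; % of control where 0% means no effect.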 Summed up:
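Fluorescence gain (488 nm laser, 500-520 nm PMT) reflects restored correct splicing of a mutant IVS2-705 intron inside EGFP in stably transfected HeLa cells after 2-day compound treatment.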

Assay [16] is described as follows: qHTS Assay for Identification of Small Molecule Antagonists for Thrombopoietin (TPO) Signaling Pathway (AID 918). Further: potency means the concentration at half of the fitted maximal effect; nearly all actives have a fitted effect of over 60% in size. The note with it: TPO-dependent cell signaling reporter, antagonist mode. An outline of the steps:
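Ba/F3 (murine, hTPO-R, GPIIb-luc reporter); overnight IL-3 withdrawal; cpd + TPO 26 pM final (EC50); 24 h 37 C/5% CO2; Steadylite luminescence after 10 min RT.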

The nature of assay [17]: qHTS Assay for Identification of Small Molecule Antagonists for NFkB Signaling Pathway (AID 895; active means well fitted inhibition curve with a large enough effect in the signal ratio, with a control signal flat, not every such curve was filed as active; the % refers to the signal ratio; further: on the % scale 0 is the no-effect control and ±100 the full control effect). An outline of the steps: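 NFkB-bla ME-180 cervical carcinoma cells with beta-lactamase reporter under NFkB response element; compounds added, then TNF alpha at 10 pM final (EC50), 5 h at 37 C. LiveBLAzer substrate 2 h, room temperature; emission 460/530 nm at 405 nm excitation.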

Assay [18] can be described thus: qHTS Assay for Identification of Small Molecule Agonists for NFkB Signaling Pathway (AID 928; calls by dose curve). The following applies: NFkB beta-lactamase reporter cells, blue/green ratio. Summed up: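 ME-180 NFkB-bla cells carry a beta-lactamase reporter under an NFkB response element. Compound plus 10 pM TNF alpha (final) was applied for 5 hrs at 37 C. After 2 hrs with LiveBLAzer substrate, 460/530 nm emission was read at 405 nm excitation.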

Values joined by “and” are separate entries in the source; they are usually repeats but may differ in a detail not shown here. Identical values can stand only once. Inconclusive results are not listed. Some structures have more than one record in an assay (separate samples or runs), and their calls can disagree. Active and inactive are the calls of the source. Unless noted, the call rests on the fitted dose curve; in most records, active means well fitted curve in the direction sought with a large enough effect; inconclusive means small, poorly fitted or top-dose-only effect, or another doubt; inactive means no such curve, though single readings can be large; an effect the other way counts as inactive or inconclusive.

Chain of Cytochrome P450 3A4 (Homo sapiens) (P08684 whole entry, looked up): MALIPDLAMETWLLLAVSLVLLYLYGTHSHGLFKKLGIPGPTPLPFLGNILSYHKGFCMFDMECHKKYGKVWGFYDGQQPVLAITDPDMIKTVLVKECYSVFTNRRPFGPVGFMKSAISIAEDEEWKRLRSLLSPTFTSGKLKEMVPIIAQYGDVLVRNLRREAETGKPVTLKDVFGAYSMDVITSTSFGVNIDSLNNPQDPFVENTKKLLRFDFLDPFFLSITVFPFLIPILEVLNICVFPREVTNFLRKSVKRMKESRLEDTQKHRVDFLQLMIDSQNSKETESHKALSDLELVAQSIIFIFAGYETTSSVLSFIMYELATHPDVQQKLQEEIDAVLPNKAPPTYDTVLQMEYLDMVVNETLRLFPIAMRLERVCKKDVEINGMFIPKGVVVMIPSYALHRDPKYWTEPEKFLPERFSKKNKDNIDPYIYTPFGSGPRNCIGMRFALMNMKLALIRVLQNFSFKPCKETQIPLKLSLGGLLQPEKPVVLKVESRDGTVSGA
Chain of Cytochrome P450 2C19 (Homo sapiens) (P33261 whole entry, looked up): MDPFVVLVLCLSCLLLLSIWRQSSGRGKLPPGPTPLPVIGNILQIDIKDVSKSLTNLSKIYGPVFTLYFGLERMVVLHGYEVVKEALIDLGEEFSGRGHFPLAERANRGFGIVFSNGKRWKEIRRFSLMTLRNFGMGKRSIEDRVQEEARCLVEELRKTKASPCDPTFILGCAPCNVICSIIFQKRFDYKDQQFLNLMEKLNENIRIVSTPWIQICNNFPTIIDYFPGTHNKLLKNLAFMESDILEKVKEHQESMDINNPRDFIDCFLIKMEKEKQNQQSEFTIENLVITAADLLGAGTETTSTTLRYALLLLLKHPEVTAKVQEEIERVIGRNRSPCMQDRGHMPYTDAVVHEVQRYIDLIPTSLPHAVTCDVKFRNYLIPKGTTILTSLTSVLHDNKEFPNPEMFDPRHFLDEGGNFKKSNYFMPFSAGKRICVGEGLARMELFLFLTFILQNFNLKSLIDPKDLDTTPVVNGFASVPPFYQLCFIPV
Chain of Cytochrome P450 2D6 (Homo sapiens) (P10635 whole entry, looked up): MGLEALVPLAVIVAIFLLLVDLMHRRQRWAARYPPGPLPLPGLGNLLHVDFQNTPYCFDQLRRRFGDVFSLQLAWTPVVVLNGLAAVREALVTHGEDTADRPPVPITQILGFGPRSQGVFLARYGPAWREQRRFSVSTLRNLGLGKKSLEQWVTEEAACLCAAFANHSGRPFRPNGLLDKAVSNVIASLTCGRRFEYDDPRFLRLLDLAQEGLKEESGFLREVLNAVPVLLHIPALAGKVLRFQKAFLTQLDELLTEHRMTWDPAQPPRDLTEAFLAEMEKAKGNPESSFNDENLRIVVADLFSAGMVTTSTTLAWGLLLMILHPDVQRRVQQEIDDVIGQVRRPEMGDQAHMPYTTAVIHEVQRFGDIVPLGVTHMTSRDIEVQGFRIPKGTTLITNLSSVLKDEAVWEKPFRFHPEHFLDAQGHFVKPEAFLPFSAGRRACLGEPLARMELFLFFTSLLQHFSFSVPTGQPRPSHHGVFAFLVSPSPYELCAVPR

On to `CN(C)c1ccc(N=NS(=O)(=O)O)cc1`, for which the caspase-3 activation in assay [1] was 11.8% (inactive); in assay [2], -1.18% (inactive). The Potency entry in assay [3], in [4], in assay [5] and in assay [6] was “inactive” in each case.
With `CN(C)CCC(c1ccc(Cl)cc1)c1ccccn1` (stereo not drawn), the caspase-3 activation is 1.63% (inactive) in assay [1] and 1.34% (inactive) in [2]. Further, the Potency entry in [3], in [4], in assay [5] and in [6] was “inactive” throughout.
As for `c1ccc2sc(SSc3nc4ccccc4s3)nc2c1`, the results for the caspase-3 activation in [1] and in assay [2] were -0.551% (inactive) and 2.01% (inactive), respectively. The Potency entry in assay [3], in assay [4], in assay [5] and in assay [6] was “inactive” in each case.
In the case of `CN(C)c1ccc(C(=C2C=CC(=[N+](C)C)C=C2)c2ccccc2)cc1`, the caspase-3 activation is -4.63% (active) in assay [1] and -9.3% (active) in assay [2]. Also, the Potency in assay [3] was 79.4 nM (active); in assay [4] it was 1000 nM (active); in assay [5], 794 nM (active); in [6] it was 199 nM (active).
Take `O=c1[nH]c2cc([N+](=O)[O-])c([N+](=O)[O-])cc2[nH]c1=O`: the result in assay [7] was inactive. Also, the Potency entry in [8], in assay [9], in assay [10], in assay [11], in assay [12] and in [13] was “inactive” in each case.
Take `N=C1N=C(N)c2cc3ccccc3cc21`: the caspase-3 activation is 153% (active) in assay [1] and 9.9% (inactive) in assay [2]. For the same molecule, the Potency result in assay [5] was “inactive”. Besides, in [6], the Potency was 39800 nM (active).
Regarding `O=C1CN(/N=C/c2ccc([N+](=O)[O-])o2)C(=O)N1`, the caspase-3 activation in [1] was -0.519% (inactive); in [2], -0.37% (inactive). Also, the Potency entry in [3], in assay [4], in [5] and in assay [6] was “inactive” throughout. Besides, the call in [14] and in assay [15] was inactive.
For the molecule `COC1=C(OC)C(=O)c2ccccc2C1=O`, the molecule was classed as inactive in assay [7]. The Potency entry in assay [8] was “inactive”. The Potency in assay [16] is 3980 nM (active).
For the molecule `CN=c1nc(-c2ccccc2)n(-c2ccccc2)s1`, in [7], the outcome was inactive. The Potency entry in [8] and in [17] was “inactive” in each case. Further, the Potency is 3160 nM (active) in [10], 2510 nM (active) in assay [16] and 12600 nM (active) in assay [13].
Regarding `Fc1ccc(C(OCCCc2cnc[nH]2)c2ccc(F)cc2)cc1`, the call in assay [7] was inactive. The Potency entry in assay [8] was “inactive”. In addition, the Potency in assay [9] was 631 nM (active); in [10], 4 nM (active); in assay [12], 5010 nM (active); in [13] it was 7940 nM (active).
With `N#C/C(=C\c1ccc(O)c(O)c1)C(=O)c1ccc(O)c(O)c1`, the result in assay [7] was inactive. Also, the Potency entry in [8], in assay [17] and in assay [12] was “inactive” in each case.
For the molecule `CCCCCCCC/C=C\CCCCCCCC(=O)NCCO`, in [7], the molecule was called inactive. Also, the Potency result in [8], in assay [11], in assay [12] and in assay [13] was “inactive” in each case.
On to `C[C@@H](NC(=O)/C(C#N)=C/c1ccc(O)c(O)c1)c1ccccc1`, for which the molecule was classed as inactive in assay [7]. The Potency entry in assay [8], in [12] and in [13] was “inactive” each time.
For `COc1cc2c(CCNC(C)=O)c[nH]c2cc1Cl`, in [7], the call was inactive. In assay [8], the Potency entry is “inactive”. The Potency entry in [10] was “inactive and 5.01 µM (active)”; in assay [18] it was 3160 nM (active).
For the molecule `NCCNC(=O)c1ncsc1-c1cccc(F)c1`, in [7], the call was inactive. Also, the Potency result in assay [8] and in assay [13] was “inactive” throughout.

(Values after PubChem BioAssay (NCATS).)
